Results filed as inconclusive are left out. Activity calls are given as the source filed them. Unless noted, the call rests on the fitted dose curve; in most records, active means well fitted curve in the direction sought with a large enough effect in the repeat runs; inconclusive means weak or mixed curves; inactive means no such curve, though single readings can be large; an effect the other way counts as inactive or inconclusive.

For eight molecules, Potency results are on record in PubChem BioAssay (Tox21).

Test [1] is described as follows: qHTS assay to identify aromatase inhibitors - cell viability counter screen (AID 743084).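 Further: cells stimulated with testosterone during compound exposure; nearly all actives have a fitted effect of over 55% in size.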
The target in test [2] is Aryl hydrocarbon receptor (Homo sapiens) (UniProt P35869). Nature of the test: qHTS assay to identify small molecule that activate the aryl hydrocarbon receptor (AhR) signaling pathway (AID 743085).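 Further: HG2L7.5c1 human HepG2 liver cells with stably integrated DRE-driven firefly reporter; series mostly up to about 70 µM; nearly all actives have a fitted effect of over 15% in size.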 Put shortly: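 Compounds were tested in HepG2 hepatocellular carcinoma cells harbouring a stably integrated luciferase gene under control of 20 DREs. Increased reporter signal after 24 h treatment at 37C was taken as AhR activation.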
(In general: qHTS replaces the single test concentration by a dilution series.)

Test [3] in a line: qHTS assay to identify small molecule that activate the aryl hydrocarbon receptor (AhR) signaling pathway - cell viability counter screen (AID 743086).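 Further: HepG2 liver cells carrying the AhR DRE luciferase reporter; series mostly up to about 70 µM; nearly all actives have a fitted effect of over 45% in size.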 The gist of the method:
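HepG2-AhR-luc (HG2L7.5c1) cells, 4000/well, treated 24 h at 37 C with compound; viability measured as CellTiter-Fluor fluorescence after 30 min in the same wells as the luciferase read.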

Test [4] addresses Peroxisome proliferator-activated receptor gamma (Homo sapiens) (UniProt P37231). Kind of test: qHTS assay to identify small molecule antagonists of the peroxisome proliferator-activated receptor gamma (PPARg) signaling pathway (AID 743191; calls by dose curve; further: series mostly up to about 63 µM; nearly all actives have a fitted effect of over 30% in size). The gist of the method: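 GeneBLAzer PPARg UAS-bla HEK293H cells, 5 h post-plating, exposed to compounds 17 h at 37C. LiveBLAzer B/G FRET substrate added for 1 h at room temperature; beta-lactamase reporter read by fluorescence intensity.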

Test [5] can be described thus: qHTS assay to identify small molecule antagonists of the peroxisome proliferator-activated receptor gamma (PPARg) signaling pathway - cell viability counter screen (AID 743194). Further: nearly all actives have a fitted effect of over 55% in size. Put shortly:
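Cytotoxicity counter screen in PPARg-bla HEK293H cells, same wells as reporter assay. Compounds plus 50 nM rosiglitazone (final) for 17 h at 37 C, then viability read by CellTiter-Glo luminescence.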

Test [6] in a line: qHTS assay for small molecule agonists of the antioxidant response element (ARE) signaling pathway (AID 743202; active means well fitted activation curve with a large enough effect in the signal ratio in the repeat runs, not every such curve was filed as active; the % refers to the signal ratio; further: potency means the concentration at half of the fitted maximal effect). The gist of the method:
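HepG2 ARE-bla reporter line, 2,000 cells/well; 5 h preincubation 37 C/5% CO2; compound (DMSO) 16 h 37 C; B/G FRET substrate 2 h RT; fluorescence intensity.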

A short description of test [7]: qHTS assay for small molecule agonists of the antioxidant response element (ARE) signaling pathway - cell viability counter screen (AID 743203; calls by dose curve; further: nearly all actives have a fitted effect of over 55% in size). The gist of the method: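 Luminescence read-out (CellTiter-Glo, 30 min at room temperature) measured cell viability in the same wells as the ARE beta-lactamase reporter. HepG2 ARE-bla cells were treated with compounds for 16 hrs at 37C/5% CO2.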

Test [8] in a line: qHTS assay for small molecule activators of the heat shock response signaling pathway - cell viability counter screen (AID 743209). Further: nearly all actives have a fitted effect of over 50% in size. The gist of the method: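 HSE-bla HeLa; 1500 cells/well; overnight 37 C, 5% CO2; compound 5 h 37 C; LiveBLAzer B/G substrate 2.5 h RT; CellTiter-Glo 30 min RT; luminescence.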
A short description of test [9]: qHTS assay for small molecule activators of the heat shock response signaling pathway (AID 743210; active means well fitted activation curve with a large enough effect in the signal ratio in the repeat runs, with a control signal flat, not every such curve was filed as active; the % refers to the signal ratio; further: series mostly up to about 63 µM). The gist of the method: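 Beta-lactamase reporter read-out: FRET substrate fluorescence after 2.5 h at RT, following 5 h compound treatment at 37 C of HeLa cells carrying HSE-driven bla reporter; quantitative HTS format.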
Test [10] can be described thus: qHTS assay to identify small molecule agonists of the peroxisome proliferator-activated receptor delta (PPARd) signaling pathway - cell viability counter screen (AID 743211). Further: nearly all actives have a fitted effect of over 55% in size. The gist of the method:
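Counter screen for cytotoxicity run in parallel with the PPARd reporter screen. Beta-lactamase reporter HEK293H cells exposed to compounds 17 h; ATP-based CellTiter-Glo luminescence quantified viability.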

Test [11] addresses Peroxisome proliferator-activated receptor delta (Homo sapiens) (UniProt Q03181). Kind of test: qHTS assay to identify small molecule agonists of the peroxisome proliferator-activated receptor delta (PPARd) signaling pathway (AID 743212; calls by dose curve). Put shortly: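 Read-out: beta-lactamase FRET fluorescence after 2 h room-temperature incubation with LiveBLAzer B/G substrate. Cells were HEK293H carrying a UAS-bla reporter for PPARd, treated at 37 C with DMSO-dissolved compounds.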

Test [12] is described as follows: qHTS assay to identify small molecule antagonists of the peroxisome proliferator-activated receptor delta (PPARd) signaling pathway - cell viability counter screen (AID 743213). Further: nearly all actives have a fitted effect of over 50% in size. The gist of the method:
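Viability counter-screen, qHTS format: PPARd-bla HEK293H, L165041 300 nM final, 17 h compound exposure at 37 C, CellTiter-Glo luminescence after 30 min RT.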

Test [13] can be described thus: qHTS assay to identify small molecule agonists of the farnesoid-X-receptor (FXR) signaling pathway - cell viability counter screen (AID 743218). Further: nearly all actives have a fitted effect of over 45% in size. The gist of the method:
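Luminescence from CellTiter-Glo, read after 30 min at RT, reports viability of GeneBLAzer FXR-UAS-bla HEK 293T cells treated 16 h with compounds in the wells used for the beta-lactamase reporter.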

For test [14], the target named is Peroxisome proliferator-activated receptor gamma (Homo sapiens) (UniProt P37231). Nature of the test: qHTS assay to identify small molecule agonists of the peroxisome proliferator-activated receptor gamma (PPARg) signaling pathway (AID 743094; active means well fitted activation curve with a large enough effect in the signal ratio in the repeat runs, not every such curve was filed as active; the % refers to the signal ratio). The gist of the method:
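HEK293H PPARg-bla cells, 5 h settle at 37C/5% CO2; compound (DMSO) 17 h, 37C; B/G FRET substrate 1 h RT; fluorescence intensity read-out. qHTS format.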

The target in test [15] is Bile acid receptor (Homo sapiens) (UniProt Q96RI1). Nature of the test: qHTS assay to identify small molecule antagonists of the farnesoid-X-receptor (FXR) signaling pathway (AID 743217; active means well fitted inhibition curve with a large enough effect in the signal ratio in the repeat runs, not every such curve was filed as active; the % refers to the signal ratio). Put shortly: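 Read-out: beta-lactamase FRET fluorescence (LiveBLAzer B/G substrate, 2 h, room temperature) in GeneBLAzer FXR-UAS-bla HEK 293T cells. Compounds were co-dosed with 50 uM chenodeoxycholic acid (final) and incubated 16 h at 37 °C.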

The target is the same in test [16]. Nature of the test: qHTS assay to identify small molecule agonists of the farnesoid-X-receptor (FXR) signaling pathway (AID 743220; active means well fitted activation curve with a large enough effect in the signal ratio in the repeat runs, not every such curve was filed as active; the % refers to the signal ratio). Put shortly: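 FXR-UAS-bla HEK 293T cells carrying a UAS-driven beta-lactamase reporter were plated for 5 h at 37C/5% CO2, then exposed to DMSO-dissolved Tox21 10K compounds for 16 h at 37C. A LiveBLAzer B/G FRET substrate was loaded for 2 h at room temperature before fluorescence reading.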

The nature of test [17]: qHTS assay to identify small molecule antagonists of the farnesoid-X-receptor (FXR) signaling pathway - cell viability counter screen (AID 743221; active means well fitted cell-killing curve with a large enough effect in the repeat runs, not every such curve was filed as active; further: nearly all actives have a fitted effect of over 50% in size). The gist of the method: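 Multiplexed counter screen: viability of FXR-bla HEK 293T cells under agonist stimulation by chenodeoxycholic acid (50 uM, final) and test compound for 16 h at 37 C, measured by CellTiter-Glo luminescence in the reporter wells.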

The target of test [18] is Vitamin D3 receptor (Homo sapiens) (UniProt P11473). Kind of test: qHTS assay to identify small molecule agonists of the vitamin D receptor (VDR) signaling pathway (AID 743222; calls by dose curve). Put shortly: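 Beta-lactamase reporter readout (LiveBLAzer B/G FRET, 2 h RT) in VDR-bla cells after 16 h compound treatment at 37C, 5% CO2; cells pre-incubated 4 h before pin transfer of DMSO solutions.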

Test [19] shares this target. Nature of the test: qHTS assay to identify small molecule antagonists of the vitamin D receptor (VDR) signaling pathway (AID 743223; active means well fitted inhibition curve with a large enough effect in the signal ratio in the repeat runs, not every such curve was filed as active; the % refers to the signal ratio). The gist of the method: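 Cells carrying a VDR-driven beta-lactamase reporter (VDR-bla) were co-treated with compound and 3 nM final 1alpha,25-dihydroxyvitamin D3 for 16 h at 37C; reporter activity was measured as FRET substrate fluorescence after 2 h at room temperature.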

The target of test [20] is Peroxisome proliferator-activated receptor delta (Homo sapiens) (UniProt Q03181). Kind of test: qHTS assay to identify small molecule antagonists of the peroxisome proliferator-activated receptor delta (PPARd) signaling pathway (AID 743215; active means well fitted inhibition curve with a large enough effect in the signal ratio in the repeat runs, not every such curve was filed as active; the % refers to the signal ratio;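 further: cells stimulated with agonist L165041 at 300 nM final during compound exposure; series mostly up to about 62 µM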). The gist of the method: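 HEK293H GeneBLAzer PPARd UAS-bla reporter cells; cpd + L165041 300 nM final, 17 h 37 C; LiveBLAzer B/G FRET substrate 2 h RT; fluorescence intensity read-out. Antagonist mode.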
Chain of Peroxisome proliferator-activated receptor delta (Homo sapiens) (Q03181 whole entry, looked up): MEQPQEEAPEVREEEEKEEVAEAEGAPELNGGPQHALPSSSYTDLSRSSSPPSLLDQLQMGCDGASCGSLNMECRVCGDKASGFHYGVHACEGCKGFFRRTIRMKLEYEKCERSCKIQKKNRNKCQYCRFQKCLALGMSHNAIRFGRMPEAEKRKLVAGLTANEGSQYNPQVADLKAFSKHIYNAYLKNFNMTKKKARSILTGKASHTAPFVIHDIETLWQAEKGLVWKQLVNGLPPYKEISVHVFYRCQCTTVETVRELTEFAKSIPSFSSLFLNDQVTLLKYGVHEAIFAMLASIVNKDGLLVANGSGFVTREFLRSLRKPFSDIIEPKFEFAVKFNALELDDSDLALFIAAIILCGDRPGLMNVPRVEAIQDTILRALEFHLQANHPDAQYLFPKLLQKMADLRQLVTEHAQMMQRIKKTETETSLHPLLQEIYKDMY

Chain of Bile acid receptor (Homo sapiens) (Q96RI1 whole entry, looked up): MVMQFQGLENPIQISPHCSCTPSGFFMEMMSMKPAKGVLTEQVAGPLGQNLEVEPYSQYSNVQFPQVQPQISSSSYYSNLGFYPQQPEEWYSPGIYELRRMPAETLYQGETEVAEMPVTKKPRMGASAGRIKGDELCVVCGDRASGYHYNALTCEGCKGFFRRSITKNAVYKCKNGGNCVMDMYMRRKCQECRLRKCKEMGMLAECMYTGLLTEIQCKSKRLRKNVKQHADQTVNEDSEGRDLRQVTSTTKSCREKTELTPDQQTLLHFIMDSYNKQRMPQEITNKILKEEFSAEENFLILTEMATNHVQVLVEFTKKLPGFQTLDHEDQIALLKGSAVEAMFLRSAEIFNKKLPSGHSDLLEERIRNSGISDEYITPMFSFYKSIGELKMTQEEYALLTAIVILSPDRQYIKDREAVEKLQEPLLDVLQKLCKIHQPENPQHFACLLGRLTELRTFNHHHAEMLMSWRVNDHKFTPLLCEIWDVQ
Chain of Aryl hydrocarbon receptor (Homo sapiens) (P35869 whole entry, looked up): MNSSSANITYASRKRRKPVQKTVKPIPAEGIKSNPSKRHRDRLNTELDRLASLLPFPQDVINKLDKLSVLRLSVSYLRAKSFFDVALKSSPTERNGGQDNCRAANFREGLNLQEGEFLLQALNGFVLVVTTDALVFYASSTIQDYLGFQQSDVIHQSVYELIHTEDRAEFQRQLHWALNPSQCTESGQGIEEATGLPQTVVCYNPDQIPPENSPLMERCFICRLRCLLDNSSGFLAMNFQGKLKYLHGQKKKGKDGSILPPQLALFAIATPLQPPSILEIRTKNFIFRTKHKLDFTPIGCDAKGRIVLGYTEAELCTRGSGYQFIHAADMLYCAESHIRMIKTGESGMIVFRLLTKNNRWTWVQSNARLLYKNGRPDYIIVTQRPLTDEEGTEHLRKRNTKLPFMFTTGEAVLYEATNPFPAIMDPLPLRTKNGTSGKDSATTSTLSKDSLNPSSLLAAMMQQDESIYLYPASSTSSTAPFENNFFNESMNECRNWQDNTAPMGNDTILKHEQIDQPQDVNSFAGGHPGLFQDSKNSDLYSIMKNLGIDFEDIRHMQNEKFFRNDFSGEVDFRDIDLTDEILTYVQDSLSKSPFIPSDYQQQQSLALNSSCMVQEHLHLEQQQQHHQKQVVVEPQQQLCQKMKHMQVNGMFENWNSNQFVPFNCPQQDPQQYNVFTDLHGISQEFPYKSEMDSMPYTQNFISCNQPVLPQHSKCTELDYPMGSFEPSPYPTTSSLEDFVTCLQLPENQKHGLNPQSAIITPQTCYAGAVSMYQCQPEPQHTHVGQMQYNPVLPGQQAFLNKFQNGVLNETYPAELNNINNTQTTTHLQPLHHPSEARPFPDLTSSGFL
Chain of Vitamin D3 receptor (Homo sapiens) (P11473 whole entry, looked up): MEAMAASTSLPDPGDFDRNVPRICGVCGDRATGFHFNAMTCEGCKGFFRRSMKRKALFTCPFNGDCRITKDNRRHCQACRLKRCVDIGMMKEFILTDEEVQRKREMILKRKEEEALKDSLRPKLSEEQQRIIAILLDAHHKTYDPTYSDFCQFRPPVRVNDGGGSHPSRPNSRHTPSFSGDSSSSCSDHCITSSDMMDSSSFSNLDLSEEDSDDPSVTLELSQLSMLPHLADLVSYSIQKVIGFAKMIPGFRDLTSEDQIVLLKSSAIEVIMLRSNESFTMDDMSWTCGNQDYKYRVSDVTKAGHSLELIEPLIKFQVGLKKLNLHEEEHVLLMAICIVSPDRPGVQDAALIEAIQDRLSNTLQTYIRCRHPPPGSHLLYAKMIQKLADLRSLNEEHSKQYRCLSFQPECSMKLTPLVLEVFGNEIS
Chain of Peroxisome proliferator-activated receptor gamma (Homo sapiens) (P37231 whole entry, looked up): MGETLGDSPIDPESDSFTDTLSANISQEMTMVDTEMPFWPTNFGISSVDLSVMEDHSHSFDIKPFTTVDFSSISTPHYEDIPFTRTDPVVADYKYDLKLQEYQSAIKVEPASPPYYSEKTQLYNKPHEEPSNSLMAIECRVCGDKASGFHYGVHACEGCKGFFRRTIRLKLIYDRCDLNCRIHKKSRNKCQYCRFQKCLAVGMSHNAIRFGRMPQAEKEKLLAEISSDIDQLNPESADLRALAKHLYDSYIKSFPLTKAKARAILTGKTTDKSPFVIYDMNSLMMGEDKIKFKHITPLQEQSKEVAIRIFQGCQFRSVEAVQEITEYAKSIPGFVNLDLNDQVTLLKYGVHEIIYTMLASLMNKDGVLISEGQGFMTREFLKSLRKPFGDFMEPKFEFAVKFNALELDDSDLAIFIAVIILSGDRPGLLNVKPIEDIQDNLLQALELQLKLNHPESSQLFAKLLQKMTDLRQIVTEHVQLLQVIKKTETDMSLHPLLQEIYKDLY

Regarding `N#CCc1ccc(Cl)cc1Cl`, the Potency result in test [1], in [2], in test [3], in test [4], in [5] and in test [6] was “inactive” in each case. In addition, the Potency result in test [7], in test [8], in [9], in test [10], in [11] and in test [12] was “inactive” each time. The Potency result in [13] is “inactive”.
For the molecule `O=C(O)c1ccc(OCCCOc2ccc(C(=O)O)cc2)cc1`, the Potency entry in test [1], in [2], in test [3], in [14], in test [5] and in test [6] was “inactive” throughout. Further, the Potency result in [7], in test [8], in test [10], in test [11], in test [15] and in [13] was “inactive” each time. The Potency entry in test [16], in test [17], in [18] and in test [19] was “inactive” in each case.
As to `COc1ccccc1Oc1c(NS(=O)(=O)c2ccc(C(C)(C)C)cc2)nc(-c2ncccn2)nc1OCCO`, the Potency entry in [1], in [2], in test [3], in [14], in [5] and in test [7] was “inactive” in each case. The Potency entry in test [8], in test [10], in test [11], in [12], in test [20] and in test [13] was “inactive” throughout. Further, the Potency result in test [19] was “inactive”.
Consider `CC1(C)[C@@H](OC(=O)CCC(=O)O)CC[C@]2(C)[C@H]3C(=O)C=C4[C@@H]5C[C@@](C)(C(=O)O)CC[C@]5(C)CC[C@@]4(C)[C@]3(C)CC[C@@H]12`, for which the Potency result in test [1], in test [2], in test [3], in test [14], in [5] and in test [7] was “inactive” in each case. Besides, the Potency result in test [9], in test [10], in test [12] and in [13] was “inactive” throughout. Also, the Potency in [6] was 26.6 µM (active).
`CCCCCCCCN`: the Potency result in [1], in test [2], in test [3], in test [4], in test [5] and in test [6] was “inactive” each time. In addition, the Potency entry in test [7], in [9], in [10], in [11], in test [12] and in [13] was “inactive” throughout. The Potency entry in test [17], in [18] and in test [19] was “inactive” each time.
For the molecule `CCOC(=O)c1ccc(OCCN2C[C@H](O)[C@@H](O)[C@H](O)[C@H]2CO)cc1`, the Potency entry in test [1], in [2], in [3], in test [4], in test [5] and in test [6] was “inactive” in each case. In addition, the Potency result in [7], in test [9], in [10], in test [11], in [12] and in test [20] was “inactive” each time. The Potency entry in [13], in test [17], in [18] and in test [19] was “inactive” each time.
Regarding `O=C(Cn1ccnc1[N+](=O)[O-])NCCO`, the Potency result in test [1], in [2], in test [3], in test [4], in test [5] and in test [6] was “inactive” throughout. For the same molecule, the Potency entry in test [7], in test [8], in test [9], in test [10], in test [12] and in [20] was “inactive” throughout. The Potency result in test [15], in test [16], in [17], in test [18] and in [19] was “inactive” in each case.
Turning to `CC(=O)OCC[N+](C)(C)C`, the Potency entry in [1], in test [2], in [3], in test [4], in [5] and in test [6] was “inactive” each time. The Potency entry in test [7], in [8], in [9], in test [10], in test [11] and in test [12] was “inactive” in each case. Besides, the Potency result in [15], in test [16], in test [17], in test [18] and in [19] was “inactive” each time.
